In all, about 4,300 compounds went through this assay and about 60 (1%) were called active. The sample as a whole holds a higher share of actives than the screen did. Values without a mark were called inactive.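 The calls were made as follows: active = inhibition of labelled peptide binding to the formyl peptide receptor of at least 65%; inactive = the rest.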
Each compound was assayed against fMet-Leu-Phe receptor (Homo sapiens) (UniProt P21462) (assay: small-molecule ligands of human FPR – U937-FPR cells, fMLFK-FITC, flow cytometry, primary screen (AID 362;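 as to inhibition: plate controls were buffer control wells for no effect and unlabeled fMLFF blocking peptide for full effect; higher means less cell fluorescence so more probe displaced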)). Details: fMLFK-FITC displacement; active compounds read high, concentration not given here.
Sequence of fMet-Leu-Phe receptor (Homo sapiens) (P21462 whole entry, looked up): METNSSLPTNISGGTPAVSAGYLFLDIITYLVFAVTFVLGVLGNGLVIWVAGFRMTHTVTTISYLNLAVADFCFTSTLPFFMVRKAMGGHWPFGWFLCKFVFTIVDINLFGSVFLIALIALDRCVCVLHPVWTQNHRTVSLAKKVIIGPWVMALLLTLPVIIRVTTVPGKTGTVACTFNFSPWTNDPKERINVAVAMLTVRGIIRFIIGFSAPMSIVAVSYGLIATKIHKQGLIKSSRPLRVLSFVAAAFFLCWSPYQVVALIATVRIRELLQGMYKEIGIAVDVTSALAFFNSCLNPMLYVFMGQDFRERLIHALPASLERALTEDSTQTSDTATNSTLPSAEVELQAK

Which inhibition does the source give for COc1cc(C2C3=C(CC(C)(C)CC3=O)OC3=C2C(=O)CC(C)(C)C3)ccc1OC(=O)c1cccc(C)c1 here?
The inhibition was 12.3%.

Which inhibition does the source give for CCOC(=O)c1c(NC(=O)C2C3CCC(C3)C2C(=O)O)sc(C)c1-c1ccc(Cl)cc1 (stereo not drawn) here?
Its inhibition is 45.9%.

COc1ccc2c(=O)c(-c3ccccc3OC)c(C(F)(F)F)oc2c1 was tested. Which inhibition did it give?
The inhibition was “inactive”.

CC(C)C(C(=O)O)N1C(=O)/C(=C/c2ccccn2)SC1=S (stereo not drawn) was tested. Which inhibition did it give?
The inhibition was 90.2% (active).

With COc1cccc(C(=O)Oc2ccc(C(C3=C(O)CC(C)(C)CC3=O)C3=C(O)CC(C)(C)CC3=O)cc2OC)c1 as the compound, how does the inhibition read?
Its inhibition is 86.9% (active).

For CCOc1cc(C2C3=C(CC(C)(C)CC3=O)OC3=C2C(=O)CC(C)(C)C3)ccc1OC(=O)c1cccc(OC)c1, which inhibition is on record?
Its inhibition is “inactive”.

For COc1ccc(C(=O)NCC2(c3ccc(OC)c(OC)c3)CCCC2)cc1, which inhibition is on record?
The inhibition was “inactive”.

How did the inhibition turn out when COc1cc(C2C(C(=O)OC3CCCCC3)=C(C)NC3=C2C(=O)CC(C)(C)C3)cc(Cl)c1O (stereo not drawn) was run?
The inhibition was 10.9%.

How did the inhibition turn out when CCc1cc2c(=O)c(-c3nc4ccccc4n3C)c(C(F)(F)F)oc2cc1O was run?
The inhibition was “inactive”.

For CC1=C(C)CS(=Nc2ccccc2[N+](=O)[O-])N(S(=O)(=O)c2ccccc2)C1 (stereo not drawn), which inhibition is on record?
The inhibition was “inactive”.

How did the inhibition turn out when CC(C)C(C(=O)O)N1C(=O)c2cccc([N+](=O)[O-])c2C1=O (stereo not drawn) was run?
The inhibition was 17.7%.

CCOc1ccc(C2C(C(=O)OC3CCCCC3)=C(C)NC3=C2C(=O)CCC3)cc1OC (stereo not drawn) was tested. Which inhibition did it give?
Its inhibition is 20.2%.

For CCCOC(=O)c1c(NC(=O)C2CCCCC2C(=O)O)sc2c1CCC(C)C2 (stereo not drawn), which inhibition is on record?
The inhibition was 23.4%.

With COc1ccc(C(=O)COC(=O)C(CC(C)C)N2C(=O)c3ccccc3C2=O)cc1 (stereo not drawn) as the compound, how does the inhibition read?
The inhibition was “inactive”.

For Cc1cc(NC(=O)C2CCCCC2C(=O)O)nn1Cc1ccc(Cl)cc1 (stereo not drawn), which inhibition is on record?
Its inhibition is 3%.

For O=C(O)c1cccc(N2C(=O)C3C4CCC(C4)C3C2=O)c1 (stereo not drawn), which inhibition is on record?
The inhibition was 31.6%.

With CN(C)c1ccc(C(c2cc(C(C)(C)C)c(O)c(C(C)(C)C)c2)N2CCOCC2)cc1 (stereo not drawn) as the compound, how does the inhibition read?
Its inhibition is 29.2%.

Which inhibition does the source give for CCCOC(=O)c1c(NC(=O)C2CCCCC2C(=O)O)sc2c1CCC2 (stereo not drawn) here?
The inhibition was 47.3%.

With CCCOC(=O)c1c(NC(=O)C2C3C=CC(C3)C2C(=O)O)sc2c1CCCC2 (stereo not drawn) as the compound, how does the inhibition read?
The inhibition was “inactive”.

For CCCCOc1cc(OCCCC)c2c3c(c(=O)oc2c1)CCCC3, which inhibition is on record?
Its inhibition is “inactive”.

Which inhibition does the source give for CCc1cc2c(=O)c(Oc3ccccc3)c(C(F)(F)F)oc2cc1O here?
The inhibition was 70.8% (active).

With CC1=C(C)C/S(=N\S(=O)(=O)c2ccccc2)N(S(=O)(=O)c2ccccc2)C1 (stereo not drawn) as the compound, how does the inhibition read?
The inhibition was 103% (active).

For COc1cc2c(C(=O)N(C)c3cccc(C(F)(F)F)c3)cn(CC(C)C)c(=O)c2cc1OC, which inhibition is on record?
The inhibition was “inactive”.

Which inhibition does the source give for COc1ccc(C2C(C(=O)OC3CCCC3)=C(C)NC3=C2C(=O)CCC3)c(OC)c1OC (stereo not drawn) here?
Its inhibition is “inactive”.

Which inhibition does the source give for O=C(C1CCCN(S(=O)(=O)c2ccccc2)C1)N1CCCCC1 (stereo not drawn) here?
The inhibition was 7.6%.

How did the inhibition turn out when COCCOC(=O)C1=C(C)NC2=C(C(=O)C(C(=O)OC)C(C)C2)C1c1ccc(N(C)C)cc1 (stereo not drawn) was run?
The inhibition was 64%.

Cc1cc(C)c(S(=O)(=O)NCC2CCC(C(=O)NCCc3ccc(Cl)cc3)CC2)c(C)c1 (stereo not drawn) was tested. Which inhibition did it give?
The inhibition was 18.5%.

With CCCCCOC(=O)c1cccc(N2C(=O)C3C4CCC(C4)C3C2=O)c1 (stereo not drawn) as the compound, how does the inhibition read?
Its inhibition is “inactive”.

Which inhibition does the source give for O=C(O)c1cccc2c1NC(C(=O)O)C1CC=CC21 (stereo not drawn) here?
Its inhibition is 4.5%.

How did the inhibition turn out when COc1ccc(C2C(C(=O)OC3CCCCC3)=C(C)NC3=C2C(=O)CC(c2ccc(Cl)cc2)C3)cc1OC (stereo not drawn) was run?
The inhibition was 77.5% (active).

COc1ccc(/C=C2/CCCC3=C2OC(N)=C(C#N)C3c2ccc(OC)c(OC)c2)cc1OC (stereo not drawn) was tested. Which inhibition did it give?
The inhibition was “inactive”.

With CCN(C(=O)c1cccc(F)c1)c1ccc(C(O)(C(=O)OC)C(F)(F)F)cc1 (stereo not drawn) as the compound, how does the inhibition read?
The inhibition was 85.1% (active).

CC1(C)CC(=O)C(C(c2ccc(Br)cc2)C2C(=O)CC(C)(C)CC2=O)C(=O)C1 was tested. Which inhibition did it give?
Its inhibition is 74.7% (active).

Which inhibition does the source give for Cc1ccccc1C(=O)NC1(C(F)(F)F)C(=O)Nc2c1c(=O)[nH]c(=O)n2-c1ccc(F)cc1 (stereo not drawn) here?
Its inhibition is 12.2%.

Which inhibition does the source give for CCOC(=O)c1c(NC(=O)C2C3CCC(C3=C(C)C)C2C(=O)O)sc2c1CCCCCCC2 (stereo not drawn) here?
Its inhibition is 95.1% (active).

With CCCc1cc2c(=O)c(-c3ccc(C(=O)OCC)o3)c(C(=O)OCC)oc2cc1OC(C)=O as the compound, how does the inhibition read?
Its inhibition is 96% (active).

With COc1cccc(C(C2C(=O)CC(C)(C)CC2=O)C2C(=O)CC(C)(C)CC2=O)c1 as the compound, how does the inhibition read?
The inhibition was 53.4%.

With COc1c(OC(C)=O)ccc(C2Nc3ccc4ccccc4c3C3=C2C(=O)CC(C)(C)C3)c1[N+](=O)[O-] (stereo not drawn) as the compound, how does the inhibition read?
The inhibition was “inactive”.

For CCOC(=O)c1cc2c(=O)n3ccccc3nc2n(CC(C)C)c1=NC(=O)c1ccc(C(F)(F)F)cc1, which inhibition is on record?
The inhibition was “inactive”.

Which inhibition does the source give for CC(C)(C)c1cc(NS(=O)(=O)c2ccc([N+](=O)[O-])cc2)cc(C(C)(C)C)c1O here?
Its inhibition is 68% (active).

With COc1cc(C(C2C(=O)CC(C)(C)CC2=O)C2C(=O)CC(C)(C)CC2=O)ccc1O as the compound, how does the inhibition read?
The inhibition was 19.2%.

Which inhibition does the source give for CC1(C)CC(=O)C2=C(C1)Nc1ncnn1C2c1ccc(OCc2ccccc2)cc1 (stereo not drawn) here?
Its inhibition is 7.5%.

How did the inhibition turn out when O=S(=O)(c1ccc(-c2csc(=Nc3cccc4ccccc34)n2CCCCO)cc1)N1CCCCC1 was run?
Its inhibition is “inactive”.

How did the inhibition turn out when CC(C)c1ccc(C2C3=C(CC(C)(C)CC3=O)Nc3[nH]n(-c4ccccc4)c(=O)c32)cc1 (stereo not drawn) was run?
The inhibition was 57%.

For CC(C)(C)c1cc(Nc2ccccc2[N+](=O)[O-])cc(C(C)(C)C)c1O, which inhibition is on record?
Its inhibition is 20.9%.

CCN(Cc1ccccc1)Cc1c(O)ccc2c(=O)c(Oc3ccc(OC)cc3)c(C(F)(F)F)oc12 was tested. Which inhibition did it give?
The inhibition was “inactive”.

CCCN(CCC)CCNC(=O)c1cn(CC(C)C)c(=O)c2cc(OC)c(OC)cc12 was tested. Which inhibition did it give?
Its inhibition is “inactive”.

With CC(=O)Oc1ccc2c(=O)c(Oc3ccccc3)c(C(F)(F)F)oc2c1 as the compound, how does the inhibition read?
The inhibition was 97.6% (active).

CCOc1cc2c(C(=O)O)cn(CC(C)C)c(=O)c2cc1OCC was tested. Which inhibition did it give?
The inhibition was 70% (active).

CCOc1cc(C(C2=C(O)CC(C)(C)CC2=O)C2=C(O)CC(C)(C)CC2=O)ccc1OC(=O)c1cccc(OC)c1 was tested. Which inhibition did it give?
Its inhibition is 80.2% (active).

COc1c(O)ccc(C2Nc3ccc4ccccc4c3C3=C2C(=O)CC(C)(C)C3)c1[N+](=O)[O-] (stereo not drawn) was tested. Which inhibition did it give?
The inhibition was 15.3%.

For O=C(O)C1C2C=CC(C2)C1C(=O)NCC1CCCO1 (stereo not drawn), which inhibition is on record?
Its inhibition is 2.4%.

How did the inhibition turn out when CC1=CC(C)C2(COC(=O)Nc3ccccc3)COC(c3cccnc3)C1C2C (stereo not drawn) was run?
The inhibition was “inactive”.

With CCOC(=O)c1c(NC(=O)C2C3C=CC(CC3)C2C(=O)O)sc2c1CCCC2 (stereo not drawn) as the compound, how does the inhibition read?
The inhibition was 4.5%.

Which inhibition does the source give for CC1(C)CC(=O)C(C(C2=C(O)CC(C)(C)CC2=O)c2cccc(O)c2O)C(=O)C1 (stereo not drawn) here?
Its inhibition is 57%.

Which inhibition does the source give for COc1ccc(Oc2c(C(F)(F)F)oc3cc(OC(C)C(=O)OCCC(C)C)ccc3c2=O)cc1 (stereo not drawn) here?
The inhibition was 8%.

How did the inhibition turn out when O=C(O)C12CC3CC(C1)CC(n1cnc([N+](=O)[O-])n1)(C3)C2 was run?
Its inhibition is “inactive”.

Which inhibition does the source give for CCOC(=O)c1c(NC(=O)C2CCCCC2C(=O)O)sc2c1CCC(C(C)(C)CC)C2 (stereo not drawn) here?
Its inhibition is 21%.

Reference: PubChem BioAssay AID362 (NMMLSC, 2006)
